Compound activity (PubChem)
Shiga toxin inh: blocks Shiga toxin action in Vero cells. Vero cells, Shiga toxin protein synthesis inhibition reporter. inhibition, % at 38.7 µM. 290,000 tested, 9.2% active. AID 2315; in the data active means inhibition mostly above about 28%, no sharp cut-off; inactive means mostly below about 43%; further: 0% is about no effect
LmPK inh: inhibitors of Leishmania mexicana pyruvate kinase. purified LmPK, Kinase-Glo ATP luminescence, 1 h. Potency, µM (titrated, usually from 57.5 µM), for inactives: at the highest dose activity change, negative = inhibition, actives largely listed as inhibitors. 290,000 tested, 0.37% active. AID 1721; further: potency means the concentration at half of the fitted maximal effect; on the % scale 0 is the no-effect control and ±100 the full control effect
Target sequence (Q27686 whole entry, looked up): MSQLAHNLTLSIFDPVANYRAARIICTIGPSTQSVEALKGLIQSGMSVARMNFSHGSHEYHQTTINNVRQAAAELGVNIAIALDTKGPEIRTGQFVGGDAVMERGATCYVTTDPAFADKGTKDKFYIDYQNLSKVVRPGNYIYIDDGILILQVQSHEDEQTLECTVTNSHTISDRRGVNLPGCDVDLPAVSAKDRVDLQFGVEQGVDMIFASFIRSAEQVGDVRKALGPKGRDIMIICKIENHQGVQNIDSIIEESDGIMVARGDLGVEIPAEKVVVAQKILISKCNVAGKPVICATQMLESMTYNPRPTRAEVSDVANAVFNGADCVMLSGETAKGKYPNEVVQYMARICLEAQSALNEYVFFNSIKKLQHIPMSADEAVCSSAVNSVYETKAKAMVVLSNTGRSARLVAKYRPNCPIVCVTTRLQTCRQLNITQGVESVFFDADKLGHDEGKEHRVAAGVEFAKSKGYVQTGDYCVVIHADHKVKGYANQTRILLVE
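Pyruvate kinase activity monitored as ATP production (luciferase luminescence). Conditions: 0.1 nM enzyme, 0.5 mM PEP, 0.1 mM ADP, 1 h, RT; normalized against uninhibited and no-enzyme wells.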
Pf growth 96h: inhibits malaria parasite growth, 96 h. P. falciparum luciferase reporter growth, 96 h. Potency, µM (titrated, usually from 28.7 µM), inactives show at the highest dose activity change, negative = inhibition, usual class: inhibitors. 320,000 tested, 6.9% active; further: potency means the concentration at half of the fitted maximal effect; on the % scale 0 is the no-effect control and ±100 the full control effect
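P. falciparum expressing integrated firefly luciferase, in erythrocytes at 2% hematocrit, 0.05% parasitemia, incubated with compounds 96 h at 37 C, 5% CO2. Growth inhibition read as loss of luminescence; two-generation exposure targets delayed-death apicoplast inhibitors.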
Pf growth 48h: P. falciparum growth inhibition at 48 hours (one generation); P. falciparum luciferase growth in erythrocytes, 48 h; Potency, µM (doses to about 28.7 µM), inactives show at the top dose activity change, negative = inhibition, actives largely listed as inhibitors; 310,000 tested, 5.9% active; AID 504832; further: potency means the concentration at half of the fitted maximal effect; on the % scale 0 is the no-effect control and ±100 the full control effect
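Parasite viability was followed by luminescence of a genomically integrated firefly luciferase. Cultures held 0.1% parasitemia at 2% hematocrit (final), incubated under 5% CO2 at 37 C.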
Cycloheximide cs: counter-screen for Shiga toxin inhibitors: cycloheximide protein synthesis inhibition. cell reporter, cycloheximide protein synthesis inhibition counterscreen. max response, %. 300,000 tested, 12% active. AID 2314; in the data active means max response mostly above about 13%, no sharp cut-off; inactive means mostly below about 14%; further: read at 38.3 µM for the half of the compounds with a filed dose; 0% is about no effect
Active calls of the source: *; ? = inconclusive; nt = no result given; [ ] = dose if it differs, or a comment. Rows were chosen to be rich in hits. Some 22% of all compounds tested hit in one or more screens of this group. Unless noted, the call rests on the fitted dose curve; in most records, active means well fitted inhibition curve with a large enough effect; inconclusive means small, poorly fitted or top-dose-only effect, or another doubt; inactive means no such curve, though single readings can be large or run the other way.

SMILES | Shiga toxin inh | LmPK inh | Pf growth 96h | Pf growth 48h | Cycloheximide cs
O=C1OC(Cc2ccccn2)C(O)=C1C1=NCCCCN1 (stereo not given) | 115.8* | -4.6% | 217.2% | 202.0% | 39.4*
CCSC1=NCCN1C(=O)c1ccc(S(=O)(=O)N(C)C)cc1 | 2.3 | -0.2%[11.5 µM] | -9.4% | 3.0% | -9.5
Cc1ccc(CNC(=O)c2ccc([N+](=O)[O-])o2)cc1 | 14.8 | 1.7% | 8.28µM* | ? | -1.9
CCC(=O)NCCc1nc2cc(NC(=O)c3ccc(F)cc3)ccc2n1C | 89.0* | -0.6% | 203.9% | -19.5%[0.00184 µM] | 43.3*
Cc1ccc2[nH]c(=O)c(CN(CCc3ccccc3)C(c3nnnn3Cc3ccco3)C(C)C)cc2c1 (stereo not given) | 39.9* | 2.1% | ? | 3.29µM* | 15.4
Cc1sc(NC(=O)CSc2nnc(N)s2)c(C#N)c1C | -3.8 | 3.2% | 21.5% | 23.0% | 4.6
COC(=O)c1ccc(C(=O)O)nc1 | -1.8 | -0.1% | ? | 13.1% | -2.8
Cn1c(N2CCCCC2)nc2c1c(=O)[nH]c(=O)n2C | -16.7 | 4.1% | 10.4µM* | -0.5% | 14.7
COc1ccc(CCCC(=O)Nc2ccccc2F)cc1 | 108.6* | -6.2% | -11.9% | 40.5% | 21.1*
CC1(OC(=O)C2CCCC2)C(=O)C=C2C=C(c3ccsc3)N(CCc3c[nH]c4ccccc34)C=C2C1=O (stereo not given) | -12.3 | 0.3%[11.5 µM] | 13.1µM* | 9.28µM* | -0.5
COCCn1c(C)nnc1SCC(=O)NNC(=O)c1ccc(Cl)cc1 | -12.7 | 0.6% | 16.2% | 13.8% | -5.2
COc1cc(CNCC2CCCO2)ccc1OCC(N)=O (stereo not given) | 20.7 | -1.0% | ? | 13.5% | -2.5
Cn1cnnc1SCC(=O)N1CCc2ccccc21 | -28.5 | -5.4% | nt | 7.1% | -2.4
C[C@@H]1CCC(=O)N(CC[C@H](N=[N+]=[N-])c2ccccc2)CC1 | 19.6 | -1.6% | 16.9% | 43.9% | 12.3
CCOC(=O)c1c(NC(=O)C2COc3ccccc3O2)sc2c1CCN(Cc1ccccc1)C2 (stereo not given) | -9.9 | -5.5% | 2.33µM* | 4.65µM* | -2.0
CCSc1nnc(NC(=O)c2ccccc2C)s1 | 125.3* | -3.1% | ? | 291.5% | 36.1*
Cc1cc(C)n(C(=O)CNC(=O)c2ccc(Cl)cc2Cl)n1 | -3.6 | -15.5% | 34.0% | 24.9% | 9.3
NC(=O)[C@@H]1CC2(CC(c3cccc(NC(=O)[C@H]4CCC(=O)N4)c3)=NO2)CN1C(=O)COc1ccc(Cl)cc1 (stereo not given in full) | -5.3 | 0.9% | 39.3% | 49.8% | -4.7
O=C1NCCCC2c3c(cc(Br)c(O)c3Br)OC12N1CCOCC1 (stereo not given) | 2.9 | -2.7% | ? | 1.8% | 5.3
Cc1cc(C(=O)NCCc2ccc(S(=O)(=O)NC(=O)NN3CCCCCC3)cc2)no1 | -5.5 | nt | -11.2% | -8.8% | 8.5
COc1ccc2oc(=N)c(C(=O)Nc3ccc(Cl)cc3)cc2c1 | nt | -0.5% | ? | -26.7% | -3.6
COc1ccccc1NC(=O)C[n+]1ccccc1C | -7.1 | 1.2% | -93.4% | -22.0% | 0.9
CC(=O)Nc1ccc(Nc2ncnc3c2cnn3-c2ccccc2)cc1 | 50.2* | 4.1% | 106.0% | 135.0% | 41.1*
CCCCC(CC)CNC(=O)c1cccs1 (stereo not given) | 31.4 | -2.0% | 4.65µM* | 5.22µM* | 5.1
